Among all 5,500 compounds or so, about 2,000 (36%) were called active. Not shown: some 18% with an inconclusive outcome. No stated cut-off is given here; in the data, active means normalized growth mostly below about 0.91 (no sharp cut-off); inconclusive means no clear call, values can overlap the other calls; inactive means mostly above about 0.92. The list shows a part of the results.
Assay: chemical genetic growth profiling, strain panel (AID 1159580);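 further: tested at 20 µM; growth read once vehicle control cultures reached saturation at 30 °C; 1 = growth at the plate median or of vehicle wells; lower values mean less growth of the strain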
Settings: S. cerevisiae deletion strains, growth OD

Measured: normalized growth

C=C(C)C1Cc2c(ccc3c2OC2COc4cc(OC)c(OC)cc4C2C3=O)O1 (stereo unspecified)
inactive: locus YAL040C, strain CLN3, hits give low values 1.07 | locus YCL061C, strain MRC1 (second series), hits give low values 0.98 | locus YDR363W, strain ESC2, hits give low values 0.99 | locus YER002W, strain NOP16, hits give low values 0.992 | locus YNL153C, strain GIM3, hits give low values 0.942 | locus YNL175C, strain NOP13, hits give low values 0.955 | locus YNL197C, strain WHI3, hits give low values 0.979 | locus YNL224C, strain SQS1, hits give low values 0.964 | locus YNL322C, strain KRE1, hits give low values 0.98 | locus YOR083W, strain WHI5 (second series), hits give low values 0.958 | locus YPL055C, strain LGE1, hits give low values 1.01

From PubChem BioAssay AID1159580 (chemical genetic matrix, 2015)
